Counter-ions that a name gives are not always drawn.

The values that follow come from the supplement of paper PMC9492666.

In test [1] the test system is HCC1937. Description: relative cell viability, compound + erastin, vs DMSO (fraction of DMSO control); higher = less growth inhibition. The conditions noted are these: 72 h.
Test [2] deals with MDA-MB-231. The description is as above. The conditions noted are these: 72 h.
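Further: viability read by CCK-8 kit in 96-well plates, part of a combination screen pairing lipid-metabolism-targeting compounds with erastin.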

Turning to `Cc1cc(C)c(S(=O)(=O)N(CCc2cccc(Br)c2)Cc2ccc(-c3cccc(S(C)(=O)=O)c3)cc2)c(C)c1` + CCOc1ccccc1-n1c(C(C)N2CCN(C(=O)COc3ccc(Cl)cc3)CC2)nc2ccccc2c1=O [erastin], the relative cell viability in test [1] turned out to be 0.537; in test [2], 0.777.
The matching figures for `C[C@@H]1C(=O)O[C@H]2[C@H](O)[C@@]34O[C@@H]5OC(=O)[C@H](O)[C@@]56[C@H](C(C)(C)C)[C@H](O)C(OC3=O)[C@]64[C@@]12O` (some centres not stated) [Ginkgolide C] + CCOc1ccccc1-n1c(C(C)N2CCN(C(=O)COc3ccc(Cl)cc3)CC2)nc2ccccc2c1=O [erastin]: 0.697 and 0.747.
For `CCCCCCCCCCC[C@@H](C[C@@H]1OC(=O)[C@H]1CCCCCC)OC(=O)[C@H](CC(C)C)NC=O` [Orlistat] + CCOc1ccccc1-n1c(C(C)N2CCN(C(=O)COc3ccc(Cl)cc3)CC2)nc2ccccc2c1=O [erastin], in that order: 0.725 and 0.52.
With `Cc1cc(C)c(S(=O)(=O)Nc2cccc(C(F)(F)F)c2)c(C)c1` + CCOc1ccccc1-n1c(C(C)N2CCN(C(=O)COc3ccc(Cl)cc3)CC2)nc2ccccc2c1=O [erastin], the relative cell viability in test [1] turned out to be 0.922; in test [2], 0.98.
`O=C(/C=C/c1ccc(/C=C/C(=O)Nc2ccc(C3=NCCN3)cc2)cc1)Nc1ccc(C2=NCCN2)cc1` + CCOc1ccccc1-n1c(C(C)N2CCN(C(=O)COc3ccc(Cl)cc3)CC2)nc2ccccc2c1=O [erastin]: the relative cell viability in test [1] turned out to be 0.554; in test [2] it was 0.346.
Regarding `O=C(NCCS(=O)(=O)c1ccc(C(F)(F)F)cn1)c1ccc(Cl)cc1` + CCOc1ccccc1-n1c(C(C)N2CCN(C(=O)COc3ccc(Cl)cc3)CC2)nc2ccccc2c1=O [erastin], the relative cell viability in test [1] is 0.511; in test [2], 0.503.
The matching figures for `CC(C)(C)N1C(=O)C(Nc2ccc(N3CCCCC3)cc2)=C(c2ccccc2)S1(=O)=O` + CCOc1ccccc1-n1c(C(C)N2CCN(C(=O)COc3ccc(Cl)cc3)CC2)nc2ccccc2c1=O [erastin]: 0.678 and 0.797.
For `C[C@@H]1OCC2(CCN(c3cnc(Sc4ccnc(N)c4Cl)c(N)n3)CC2)[C@@H]1N` + CCOc1ccccc1-n1c(C(C)N2CCN(C(=O)COc3ccc(Cl)cc3)CC2)nc2ccccc2c1=O [erastin], in that order: 0.553 and 0.732.
For `O=C(O)c1ccnc(N2CC(O)(c3ccc(OCc4c(-c5c(Cl)cccc5Cl)noc4C4CC4)cc3Cl)C2)c1` [Cilofexor] + CCOc1ccccc1-n1c(C(C)N2CCN(C(=O)COc3ccc(Cl)cc3)CC2)nc2ccccc2c1=O [erastin], in that order: 0.577 and 0.692.
`Cc1cc(=O)oc2c(O)c(O)ccc12` [7,8-Dihydroxy-4-methylcoumarin] + CCOc1ccccc1-n1c(C(C)N2CCN(C(=O)COc3ccc(Cl)cc3)CC2)nc2ccccc2c1=O [erastin]: the figures for the relative cell viability in test [1] and in test [2] were 0.489 and 0.881, respectively.
With `O=C(O)C(=O)Nc1sc2c(c1C(=O)O)CCNC2` + CCOc1ccccc1-n1c(C(C)N2CCN(C(=O)COc3ccc(Cl)cc3)CC2)nc2ccccc2c1=O [erastin], the relative cell viability in test [1] was found to be 0.755; in test [2], 0.635.
In the case of `C=CC[S+]([O-])C[C@H](N)C(=O)O` (some centres not stated) [Alliin] + CCOc1ccccc1-n1c(C(C)N2CCN(C(=O)COc3ccc(Cl)cc3)CC2)nc2ccccc2c1=O [erastin], the relative cell viability was 0.864 in test [1] and 0.778 in test [2].
For `Fc1ccc(-c2c3cccc(C(F)(F)F)c3nn2Cc2ccc(F)cc2Cl)cc1` + CCOc1ccccc1-n1c(C(C)N2CCN(C(=O)COc3ccc(Cl)cc3)CC2)nc2ccccc2c1=O [erastin], in that order: 0.797 and 0.509.
Consider `Cc1coc2c1C(=O)C(=O)c1c-2ccc2c(C)cccc12` [Tanshinone I] + CCOc1ccccc1-n1c(C(C)N2CCN(C(=O)COc3ccc(Cl)cc3)CC2)nc2ccccc2c1=O [erastin], for which the figures for the relative cell viability in test [1] and in test [2] were 0.226 and 0.396, respectively.
The matching figures for `O=P(O)(O)OC(CO)CO` [β-Glycerol phosphate disodium salt pentahydrate] + CCOc1ccccc1-n1c(C(C)N2CCN(C(=O)COc3ccc(Cl)cc3)CC2)nc2ccccc2c1=O [erastin]: 0.614 and 0.527.
For `CC(C)(Oc1ccc(CCNC(=O)c2ccc(Cl)cc2)cc1)C(=O)O` [Bezafibrate] + CCOc1ccccc1-n1c(C(C)N2CCN(C(=O)COc3ccc(Cl)cc3)CC2)nc2ccccc2c1=O [erastin], in that order: 0.736 and 0.937.
The matching figures for `Oc1ccc(/C=C/c2cc(O)cc(O)c2)cc1` [Resveratrol] + CCOc1ccccc1-n1c(C(C)N2CCN(C(=O)COc3ccc(Cl)cc3)CC2)nc2ccccc2c1=O [erastin]: 0.635 and 0.853.
In the case of `CCC(=O)O[C@]1(C(=O)SCF)[C@H](C)C[C@H]2[C@@H]3C[C@H](F)C4=CC(=O)C=C[C@]4(C)[C@@]3(F)[C@@H](O)C[C@@]21C` [Fluticasone propionate] + CCOc1ccccc1-n1c(C(C)N2CCN(C(=O)COc3ccc(Cl)cc3)CC2)nc2ccccc2c1=O [erastin], the results for the relative cell viability in test [1] and in test [2] were 0.967 and 0.545, respectively.
Take `O=C(Nc1cccnn1)N1CCC(=Cc2cccc(Oc3ccc(C(F)(F)F)cn3)c2)CC1` + CCOc1ccccc1-n1c(C(C)N2CCN(C(=O)COc3ccc(Cl)cc3)CC2)nc2ccccc2c1=O [erastin]: the relative cell viability in test [1] came out at 0.667; in test [2], 0.554.
The matching figures for `C[C@H](CCOc1cccc(CC(=O)O)c1)N(Cc1cccc(C(F)(F)F)c1Cl)CC(c1ccccc1)c1ccccc1` [RGX-104 free Acid] + CCOc1ccccc1-n1c(C(C)N2CCN(C(=O)COc3ccc(Cl)cc3)CC2)nc2ccccc2c1=O [erastin]: 0.564 and 0.488.
Turning to `Cc1c(C)c2c(c(C)c1O)CCC(C)(COc1ccc(CC3SC(=O)NC3=O)cc1)O2` (configuration not stated) [Troglitazone] + CCOc1ccccc1-n1c(C(C)N2CCN(C(=O)COc3ccc(Cl)cc3)CC2)nc2ccccc2c1=O [erastin], the relative cell viability in test [1] was determined as 0.641; in test [2], 0.669.
For `Oc1ccc2c(c1)OCO2` [Sesamol] + CCOc1ccccc1-n1c(C(C)N2CCN(C(=O)COc3ccc(Cl)cc3)CC2)nc2ccccc2c1=O [erastin], in that order: 0.489 and 1.02.
On to `Cc1cc([N+](=O)[O-])ccc1NS(=O)(=O)c1cc(Cl)ccc1Cl` + CCOc1ccccc1-n1c(C(C)N2CCN(C(=O)COc3ccc(Cl)cc3)CC2)nc2ccccc2c1=O [erastin], for which the relative cell viability turned out to be 0.585 in test [1] and 0.616 in test [2].
For `CC(C)n1c(/C=C/C(O)CC(O)CC(=O)O)c(-c2ccc(F)cc2)c2ccccc21` (configuration not stated) [Fluvastatin sodium salt] + CCOc1ccccc1-n1c(C(C)N2CCN(C(=O)COc3ccc(Cl)cc3)CC2)nc2ccccc2c1=O [erastin], in that order: 0.58 and 0.869.
For `NNC(=O)c1nn(Cc2ccc(Cl)cc2Cl)c2ccccc12` [Adjudin] + CCOc1ccccc1-n1c(C(C)N2CCN(C(=O)COc3ccc(Cl)cc3)CC2)nc2ccccc2c1=O [erastin], in that order: 0.557 and 0.711.
For `COC(=O)c1sccc1S(=O)(=O)Nc1ccc(Nc2ccccc2)cc1OC` + CCOc1ccccc1-n1c(C(C)N2CCN(C(=O)COc3ccc(Cl)cc3)CC2)nc2ccccc2c1=O [erastin], in that order: 0.529 and 1.1.
With `COc1cc(C(C)=O)ccc1O` [Acetovanillone] + CCOc1ccccc1-n1c(C(C)N2CCN(C(=O)COc3ccc(Cl)cc3)CC2)nc2ccccc2c1=O [erastin], the relative cell viability was determined as 0.508 in test [1] and 0.666 in test [2].
For `O=C(O)Cc1cccc(OCCCN(Cc2cccc(C(F)(F)F)c2Cl)CC(c2ccccc2)c2ccccc2)c1` + CCOc1ccccc1-n1c(C(C)N2CCN(C(=O)COc3ccc(Cl)cc3)CC2)nc2ccccc2c1=O [erastin], in that order: 0.855 and 0.478.
The matching figures for `COc1cc(N2CCN(C)CC2)ccc1Nc1ncc2c(n1)N(C)c1ccccc1C(=O)N2` + CCOc1ccccc1-n1c(C(C)N2CCN(C(=O)COc3ccc(Cl)cc3)CC2)nc2ccccc2c1=O [erastin]: 0.365 and 0.788.
For `C=C(C)[C@@H]1CC[C@]2(C)CC[C@]3(C)[C@H](CC[C@@H]4[C@@]5(C)CCC(=O)C(C)(C)[C@@H]5CC[C@]43C)[C@@H]12` + CCOc1ccccc1-n1c(C(C)N2CCN(C(=O)COc3ccc(Cl)cc3)CC2)nc2ccccc2c1=O [erastin], in that order: 0.608 and 0.594.
For the compound `CCN(CC)CCN(Cc1ccc(-c2ccc(C(F)(F)F)cc2)cc1)C(=O)Cn1c(SCc2ccc(F)cc2)nc(=O)c2c1CCC2` [Darapladib] + CCOc1ccccc1-n1c(C(C)N2CCN(C(=O)COc3ccc(Cl)cc3)CC2)nc2ccccc2c1=O [erastin], the relative cell viability in test [1] amounted to 0.0574; in test [2] it was 0.296.
For `Cc1nc2ccc(NCc3cccc(C(F)(F)F)c3)cc2n(CCNC(=O)CO)c1=O` + CCOc1ccccc1-n1c(C(C)N2CCN(C(=O)COc3ccc(Cl)cc3)CC2)nc2ccccc2c1=O [erastin], in that order: 0.618 and 0.89.
For `CCCCCCCCCCCCCCOc1ccc(C(=O)O)o1` + CCOc1ccccc1-n1c(C(C)N2CCN(C(=O)COc3ccc(Cl)cc3)CC2)nc2ccccc2c1=O [erastin], in that order: 0.56 and 0.696.
The matching figures for `Nc1ncnc2c1ncn2[C@@H]1O[C@H](COP(=O)(O)O)[C@@H](O)[C@H]1O` [Adenosine 5'-monophosphate] + CCOc1ccccc1-n1c(C(C)N2CCN(C(=O)COc3ccc(Cl)cc3)CC2)nc2ccccc2c1=O [erastin]: 0.642 and 0.716.
In the case of `O=C1c2cc(CO)cc(O)c2C(=O)c2c(O[C@@H]3O[C@H](CO)[C@@H](O)[C@H](O)[C@H]3O)cccc21` [Aloe-emodin-8-O-beta-D-glucopyranoside] + CCOc1ccccc1-n1c(C(C)N2CCN(C(=O)COc3ccc(Cl)cc3)CC2)nc2ccccc2c1=O [erastin], the relative cell viability in test [1] came out at 0.493; in test [2], 0.704.
For `COc1ccc(-c2cc(=O)c3c(O)c(OC)c(O)cc3o2)cc1OC` [Eupatilin] + CCOc1ccccc1-n1c(C(C)N2CCN(C(=O)COc3ccc(Cl)cc3)CC2)nc2ccccc2c1=O [erastin], in that order: 0.431 and 0.617.
